# Screening data (PubChem BioAssay)
# L major viab: Leishmania major promastigote growth inhibition, primary screen. Leishmania major promastigotes, resazurin fluorescence viability. inhibition, % at 10 µM. 200,000 compounds, 9% hits. AID 1063, 2008; in the data active = inhibition above about 50%;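 also: promastigotes grown with compound for 44 hours at 28 °C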
# CHOP inhibitor: inhibitors of CHOP promoter induction, primary screen, cell-based, unfolded protein response, luciferase reporter. CHO-K1 CHOP-promoter luciferase, tunicamycin-induced, 15-18 h. inhibition, % at 10 µM. 220,000 compounds, 3.8% hits. AID 2732, 2010;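 active = compounds that reduced the stress-induced luciferase reporter signal by more than about 70% of percent inhibition, limit read from the data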;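 also: 0% = tunicamycin plus vehicle and 100% = wells without tunicamycin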
# WT yeast gro inh: growth inhibition of WT strain, primary screen, mitochondrial fusion inhibitor project, WT and mutant strains, chemical genetic. mitochondrial fusion phenotypic screen. inhibition, % at 10 µM. 190,000 compounds, 2.1% hits; in the data active = inhibition above about 58%; tested in S. cerevisiae
# RAM inhibit: inhibitors of the yeast RAM network, primary screen, dse1pr::URA3 reporter, 5-FOA selection; S. cerevisiae dse1pr::URA3 reporter, 5-FOA growth OD615, 2 d; analog-sensitive cbk1-as2 kinase mutant strain; inhibition, % at 50 µM; 190,000 compounds, 1.8% hits;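 active = inhibition above a set limit, 3 SD over mean compound inhibition, cut at about 8.4% in these data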;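 also: 0% = DMSO-only wells with no growth and 100% = 10 µM 1-NA-PP1 full growth; inhibition rescues growth on 5-FOA so higher OD means more RAM inhibition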
# Starred values were filed as active, the others as inactive; nt = not tested or not shown. Only some compounds are listed: those with a hit (about 13% of all), similar ones and a draw of the others.
SMILES,L major viab,CHOP inhibitor,WT yeast gro inh,RAM inhibit
N#C/C(=C/c1cccn1-c1cccc(C(=O)O)c1)c1ccc(F)cc1,-6,13,10,3
Cc1ccc(-n2c(SCC(=O)N3CCCC3)nc3c(c2=O)SCC3)cc1,-5,50,-15,4
COc1ccc(OC)c(Nc2nc3nonc3nc2N2CCCC(C)C2)c1 (stereo unspecified),40,77*,-1,7
CC(=O)N1CCCN(Cc2cn(-c3cc(C)ccc3C)nc2-c2ccccc2)CC1,-6,2,1,0
O=C(NCc1ccco1)c1cccc(NC(=O)c2ccco2)c1,79*,17,-6,0
COc1cccc(CN2CCCC(C(=O)c3ccc4c(c3)OCO4)C2)c1O (stereo unspecified),82*,12,14,1
CCOc1cc(/C=N\NC(=O)c2ccc(NC(=O)C(C)(C)C)cc2)ccc1OC(=O)c1ccc(C)cc1,-4,83*,14,4
Cc1nn2c(-n3ccnc3C)c3c(nc2c1-c1ccccc1)CCC3,35,23,4,-1
Cc1cc(C(F)F)nn1CC(=O)NC1C(=O)N2C(C(=O)O)=C(CSc3nnnn3C)CSC12 (stereo unspecified),-3,13,-4,1
CC1CN(C2CCN(S(=O)(=O)c3ccccc3)CC2)CC(C)O1 (stereo unspecified),81*,12,-33,4
O=C(c1ccc2c3c(cccc13)CC2)C1CCCN(Cc2ccc(OCCO)cc2)C1 (stereo unspecified),88*,27,4,1
COP(=O)(OC)c1nc(-c2ccccc2)oc1N1CCOCC1,51*,-6,11,1
C[C@H]1CCC[C@@]2(O[C@@H](CCO)C[C@@H](O)[C@@H]2O)O1,nt,-2,nt,nt
O=C(Cn1cnc([N+](=O)[O-])n1)NC1CC1,-5,12,5,2
O=C(O)CCN1C(=O)c2ccc(NC(=O)C(c3ccccc3)c3ccccc3)cc2C1=O,nt,-7,nt,nt
Cc1ccc(Sc2c(C)nn(C(=O)C3CC3)c2C)cc1,-2,64,85*,0
CCOC(=O)CS(=O)(=O)c1nc(-c2ccc(F)cc2)cc(C(F)(F)F)n1,-3,nt,7,-1
CCOC(=O)Cn1c(=O)oc2cc(S(=O)(=O)Nc3cc(OCC)ccc3OCC)ccc21,71*,10,nt,0
CC(C)Cn1c(SC(C)C(=O)Nc2ccc3c(c2)OCCO3)nc2ccccc2c1=O (stereo unspecified),28,76*,9,3
Cc1ccc(S(=O)(=O)NC(=O)NCCc2ccccc2)cc1,2,19,-8,-2
Cc1ccc(S(=O)(=O)Oc2ccc(/C=C(/NC(=O)c3ccccc3)C(=O)NC(C)C(=O)O)cc2)cc1 (stereo unspecified),-2,35,10,1
Cc1cc(S(=O)(=O)N2CCN(c3c(C)cccc3C)CC2)ccc1F,4,64,27,10*
CCCC12CN3CCN(CC(C3)/C1=N\NC(=O)c1ccccc1N)C2,-4,17,1,1
O=C(CCl)Nc1cc(S(=O)(=O)N2CCCCCC2)ccc1Cl,99*,78*,-7,1
O=C(CCC(=O)OCC(=O)c1ccc(Br)cc1)Nc1cccc2cccnc12,-6,4,19,4
SMILES,L major viab,CHOP inhibitor,WT yeast gro inh,RAM inhibit
Cc1ccc(C)c(NS(=O)(=O)c2cc(C(=O)Nc3ccccc3-c3ccccc3)ccc2Cl)c1,35,12,30,8
COc1ccc(/C=C/c2c([N+](=O)[O-])c(=O)n(C)c(=O)n2C)cc1,36,29,-7,1
O=S(=O)(c1ccc(-c2nnc(SCc3ccccc3)o2)cc1)N1CCCC1,85*,25,12,9.3*
O=C(Nc1ccccc1)N1N=C(c2ccc(F)cc2)CC1c1ccc(F)cc1 (stereo unspecified),92*,24,46,9.6*
CCC(C)NC(=O)c1cn(CC)c2cc(N3CCN(C)CC3)c(F)cc2c1=O (stereo unspecified),nt,0,nt,nt
Cc1ccc(SCC(=O)NC(=O)NCc2ccccc2)c(C)c1,-6,81*,-7,4
O=C(Nc1ccc([N+](=O)[O-])cn1)c1ccc(Br)o1,49,-34,10,4
Cc1cccc(N2CCN(S(=O)(=O)c3ccc(S(=O)(=O)N4CCCC4)cc3)CC2)c1C,-5,48,-5,1
CCOC(=O)c1cc2sccc2n1Cc1ccccc1,1,80*,34,1
Cc1ccc(OCCN2CCN(CC(O)Cn3c4ccccc4c4ccccc43)CC2)cc1 (stereo unspecified),77*,96*,86,0
O=C(c1ccc(S(=O)(=O)N2CCCC2)cc1)N1CCCc2ccccc21,3,25,7,-1
